Inconclusive results are not listed. Activity calls are given as the source filed them. The call rests on the fitted dose curve; in most records, active means well fitted curve in the direction sought with a large enough effect; inconclusive means small, poorly fitted or top-dose-only effect, or another doubt; inactive means no such curve, though single readings can be large; an effect the other way counts as inactive or inconclusive.
Assays:
[1] = qHTS of pediatric cancer cell lines to identify multiple opportunities for drug repurposing: Primary screen for control Hh wild type fibroblast cells (AID 1347106); further: nearly all actives have a fitted effect of over 55% in size;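 on activity change, negative = cytotoxic: series mostly up to about 46 µM; on the % scale 0 is the no-effect control and ±100 the full control effect; a drop in luminescence marks cytotoxicity and a rise apparent proliferation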
Method in brief: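 Viability after 48 h compound treatment at 37C, 500-1,000 cells/well, read as ATP luminescence with CellTiter-Glo. Primary screens used 11-point (MIPE, 0.78 nM-46 µM) or 8-point (NPC, 0.59 nM-46 µM) final concentrations; follow-up screens used 11-point dilutions.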

[2] = qHTS of pediatric cancer cell lines to identify multiple opportunities for drug repurposing: Primary screen for Rh30 cells (AID 1347107); further: nearly all actives have a fitted effect of over 75% in size; on activity change, negative = cytotoxic: series mostly up to about 46 µM; on the % scale 0 is the no-effect control and ±100 the full control effect
Method in brief: (§1)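 Cells (500-1,000/well) in growth media were settled 5 h at 37 degrees C, then given compounds for 48 h. Viability was read as CellTiter-Glo luminescence. Primary runs used MIPE at 11 points (0.78 nM-46 µM) and NPC at 8 points (0.59 nM-46 µM); follow-ups used 11 points.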

[3] = qHTS of pediatric cancer cell lines to identify multiple opportunities for drug repurposing: Primary screen for Rh41 cells (AID 1347108); further: nearly all actives have a fitted effect of over 70% in size;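 on activity change, negative = cytotoxic: series mostly up to about 46 µM; luminescence drop marks cytotoxic hits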
Method in brief: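 CRCs from 8- or 11-point titrations (lowest final 0.59 nM NPC, 0.78 nM MIPE). Cell viability: CellTiter-Glo after 48 h incubation, 15 min room-temperature development, luminescence imaging.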

[4] = qHTS of pediatric cancer cell lines to identify multiple opportunities for drug repurposing: Confirmatory screen for A673 cells (AID 1347110);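 further: cells exposed to compound for 48 h before the viability read; nearly all actives have a fitted effect of over 65% in size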
Method in brief: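 Concentration-response curves came straight from titrations: 11 points (0.78 nM to 46 µM) for MIPE and several concentrations (0.59 nM to 46 µM) for NPC in primary, 11 points in follow-up. Readout: ATP luminescence at 48 h.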

[5] = qHTS of pediatric cancer cell lines to identify multiple opportunities for drug repurposing: Confirmatory screen for SK-N-MC cells (AID 1347111);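 further: cells exposed to compound for 48 h before the readout; nearly all actives have a fitted effect of over 70% in size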;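 on activity change, negative = cytotoxic: plate controls were DMSO for no effect and bortezomib for full effect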
Method in brief: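 Metabolically active cells were quantified by ATP-dependent luminescence (CellTiter-Glo, 15 min at room temperature) following 48 h treatment. Cells had been plated at 500-1,000 per well and settled for 5 h beforehand.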

[6] = qHTS of pediatric cancer cell lines to identify multiple opportunities for drug repurposing: Confirmatory screen for BT-12 cells (AID 1347112); further: nearly all actives have a fitted effect of over 55% in size; on activity change, negative = cytotoxic: on the % scale 0 is the no-effect control and ±100 the full control effect
Method in brief: as §1

[7] = qHTS of pediatric cancer cell lines to identify multiple opportunities for drug repurposing: Confirmatory screen for DAOY cells (AID 1347114); further: nearly all actives have a fitted effect of over 65% in size; on activity change, negative = cytotoxic: on the % scale 0 is the no-effect control and ±100 the full control effect
Method in brief: (§2)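 Viability measured as metabolically active cells via CellTiter-Glo luminescence following 48 hours of compound exposure, 11-point dilutions in confirmatory testing. 500-1,000 cells/well plated 5 hours before dosing; controls were DMSO and 2.3 µM bortezomib.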

[8] = qHTS of pediatric cancer cell lines to identify multiple opportunities for drug repurposing: Confirmatory screen for SJ-GBM2 cells (AID 1347116); further: nearly all actives have a fitted effect of over 60% in size
Method in brief: as §2

[9] = qHTS of pediatric cancer cell lines to identify multiple opportunities for drug repurposing: Confirmatory screen for TC32 cells (AID 1347118);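 further: cells exposed to compound for 48 h before the read; nearly all actives have a fitted effect of over 65% in size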
Method in brief: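 TC32 cells, 500-1,000/well in growth medium, compound-treated 48 h at 37 °C; viability from CellTiter-Glo luminescence. Primary screen: MIPE 11-point (0.78 nM–46 µM final), NPC 8-point (0.59 nM–46 µM final); confirmatory at 11-point dilutions.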

[10] = qHTS of pediatric cancer cell lines to identify multiple opportunities for drug repurposing: Confirmatory screen for U-2 OS cells (AID 1347122); further: nearly all actives have a fitted effect of over 65% in size
Method in brief: as §1

[11] = qHTS of pediatric cancer cell lines to identify multiple opportunities for drug repurposing: Confirmatory screen for Rh41 cells (AID 1347123);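 further: 48 h compound exposure; nearly all actives have a fitted effect of over 60% in size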;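 on activity change, negative = cytotoxic: plate controls were DMSO for no effect and bortezomib for full effect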
Method in brief: as §1

[12] = qHTS of pediatric cancer cell lines to identify multiple opportunities for drug repurposing: Confirmatory screen for RD cells (AID 1347124)
Method in brief: as §1

[13] = qHTS of pediatric cancer cell lines to identify multiple opportunities for drug repurposing: Confirmatory screen for Rh18 cells (AID 1347125); further: nearly all actives have a fitted effect of over 55% in size
Method in brief: as §1

[14] = qHTS of pediatric cancer cell lines to identify multiple opportunities for drug repurposing: Confirmatory screen for NB1643 cells (AID 1347109); further: nearly all actives have a fitted effect of over 45% in size;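 on activity change, negative = cytotoxic: plate controls were DMSO for no effect and bortezomib for full effect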
Method in brief: as §1

[15] = qHTS of pediatric cancer cell lines to identify multiple opportunities for drug repurposing: Confirmatory screen for LAN-5 cells (AID 1347113); further: nearly all actives have a fitted effect of over 65% in size
Method in brief: as §1

[16] = qHTS of pediatric cancer cell lines to identify multiple opportunities for drug repurposing: Confirmatory screen for NB-EBc1 cells (AID 1347115);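 further: cells exposed to compound for 48 h before the viability read; nearly all actives have a fitted effect of over 45% in size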; on activity change, negative = cytotoxic: on the % scale 0 is the no-effect control and ±100 the full control effect
Method in brief: as §1

[17] = qHTS of pediatric cancer cell lines to identify multiple opportunities for drug repurposing: Confirmatory screen for BT-37 cells (AID 1347117); further: nearly all actives have a fitted effect of over 55% in size;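 on activity change, negative = cytotoxic: plate controls were DMSO for no effect and bortezomib for full effect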
Method in brief: as §1

[18] = qHTS of pediatric cancer cell lines to identify multiple opportunities for drug repurposing: Confirmatory screen for MG 63 (6-TG R) cells (AID 1347119); further: nearly all actives have a fitted effect of over 55% in size
Method in brief: as §1

[19] = qHTS of pediatric cancer cell lines to identify multiple opportunities for drug repurposing: Confirmatory screen for control Hh wild type fibroblast cells (AID 1347121); further: nearly all actives have a fitted effect of over 70% in size
Method in brief: as §1

[20] = qHTS of pediatric cancer cell lines to identify multiple opportunities for drug repurposing: Confirmatory screen for Rh30 cells (AID 1347126); further: nearly all actives have a fitted effect of over 55% in size
Method in brief: as §1
Potency means the concentration at half of the fitted maximal effect.

CC(C)C[C@H](NC(=O)CNC(=O)c1cc(Cl)ccc1Cl)B(O)O
inactive: Potency [5] | Potency [9]
active: Potency [1] 1.05 µM | Potency [2] 1.87 µM | Potency [3] 0.469 µM | Potency [4] 0.465 µM | Potency [6] 0.465 µM | Potency [7] 0.185 µM | Potency [8] 0.185 µM | Potency [10] 0.928 µM | Potency [11] 0.165 µM | Potency [12] 0.465 µM | Potency [13] 0.369 µM

CC1(C)OC2=C(C(=O)c3ccccc3C2=O)[C@H](NCc2ccccc2)[C@H]1O
active: Potency [1] 23.5 µM | Potency [2] 5.9 µM | Potency [14] 7.37 µM | Potency [4] 2.93 µM | Potency [5] 5.22 µM | Potency [6] 20.8 µM | Potency [15] 7.37 µM | Potency [7] 8.27 µM | Potency [16] 9.27 µM | Potency [8] 7.37 µM | Potency [17] 5.22 µM | Potency [9] 4.14 µM | Potency [18] 16.5 µM | Potency [19] 13.1 µM | Potency [10] 1.85 µM | Potency [11] 2.93 µM

CC(C)(C)c1cc(NC(=O)Nc2ccc(-c3cn4c(n3)sc3cc(OCCN5CCOCC5)ccc34)cc2)no1
active: Potency [14] 16.5 µM | Potency [4] 0.585 µM | Potency [5] 10.4 µM | Potency [6] 26.1 µM | Potency [15] 23.3 µM | Potency [7] 20.8 µM | Potency [8] 16.5 µM | Potency [17] 18.5 µM | Potency [9] 3.29 µM | Potency [10] 20.8 µM | Potency [11] 13.1 µM
inactive: Potency [1] | Potency [2]

CC(NCc1ccc2c(c1)nc(NC(=O)c1ccc(-c3cn[nH]c3)s1)n2CC(C)(C)O)C(C)(C)C (stereo unspecified)
active: Potency [1] 2.35 µM | Potency [2] 14.8 µM | Potency [14] 0.293 µM | Potency [4] 0.827 µM | Potency [7] 1.47 µM | Potency [8] 1.04 µM | Potency [18] 1.31 µM | Potency [19] 7.37 µM | Potency [10] 0.928 µM | Potency [11] 0.737 µM | Potency [13] 2.61 µM | Potency [20] 0.657 µM

CC(C)=CCCC(C)=CCCC(C)=CCSc1ccccc1C(=O)O
active: Potency [1] 8.33 µM | Potency [3] 4.69 µM

COc1cccc(Nc2c(C(N)=O)cnc3c(C)cc(S(=O)(=O)c4cccc(C(=O)N(C)C)c4)cc23)c1
active: Potency [9] 0.512 µM
inactive: Potency [1] | Potency [2] | Potency [3] | Potency [14] | Potency [4] | Potency [7] | Potency [16] | Potency [8] | Potency [17] | Potency [18] | Potency [19] | Potency [10]

Nc1ccn([C@@H]2O[C@H](CO)[C@H](O)C2(F)F)c(=O)n1
active: Potency [4] 0.0585 µM | Potency [17] 0.0074 µM | Potency [18] 2.33 µM | Potency [11] 0.0522 µM | Potency [13] 2.93 µM | Potency [20] 5.85 µM
inactive: Potency [1] | Potency [2] | Potency [3] | Potency [10]

CC1(C)CCC(c2ccc(Cl)cc2)=C(CN2CCN(c3ccc(C(=O)NS(=O)(=O)c4ccc(N[C@H](CCN5CCOCC5)CSc5ccccc5)c(S(=O)(=O)C(F)(F)F)c4)cc3)CC2)C1
active: Potency [2] 9.35 µM | Potency [3] 5.9 µM | Potency [4] 8.27 µM | Potency [7] 9.27 µM
inactive: Potency [1] | Potency [14] | Potency [6] | Potency [15] | Potency [17] | Potency [9] | Potency [18] | Potency [19] | Potency [10] | Potency [11] | Potency [12]

CNC(=O)c1nn(C)c2c1C(C)(C)Cc1cnc(Nc3ccc(N4CCN(C)CC4)cc3)nc1-2
active: Potency [3] 11.8 µM | Potency [4] 0.928 µM | Potency [5] 1.17 µM | Potency [6] 9.27 µM | Potency [15] 1.85 µM | Potency [7] 9.27 µM | Potency [8] 0.657 µM | Potency [17] 1.04 µM | Potency [9] 1.65 µM | Potency [10] 1.31 µM | Potency [11] 3.29 µM | Potency [12] 0.233 µM | Potency [13] 4.65 µM | Potency [20] 0.928 µM
inactive: Potency [1] | Potency [2] | Potency [19]

O=C(O)[C@H](Cc1c[nH]c2ccccc12)N1C(=O)c2ccccc2C1=O
inactive: Potency [1] | Potency [3]

NC(=O)c1cccc2cn(-c3ccc([C@@H]4CCCNC4)cc3)nc12
inactive: Potency [1] | Potency [2] | Potency [3] | Potency [8] | Potency [19] | Potency [10]
active: Potency [4] 5.22 µM | Potency [5] 2.08 µM | Potency [17] 5.22 µM | Potency [9] 1.65 µM

CC(C)(C)c1cc(C(C)(C)C)c(NC(=O)c2c[nH]c3ccccc3c2=O)cc1O
active: Potency [5] 14.7 µM | Potency [7] 18.5 µM | Potency [18] 20.8 µM
inactive: Potency [1] | Potency [2] | Potency [20]

COc1ccc(CC2c3cc(OC)c(OC)cc3CC[N+]2(C)CCC(=O)OCCCCCOC(=O)CC[N+]2(C)CCc3cc(OC)c(OC)cc3C2Cc2ccc(OC)c(OC)c2)cc1OC (stereo unspecified)
inactive: activity change, negative = cytotoxic [1] -1.39% [at 9.22 µM] | activity change, negative = cytotoxic [3] 23.2% [at 9.22 µM]
